Measurements published in PubChem BioAssay (NCI).
Compounds without any hit were thinned out: in the full panel of roughly 83,000, 20% have a hit.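 Cell lines were cultured in 96-well plates, exposed to a single compound concentration, and assessed for percent growth 48 hours later.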 Active and inactive are the calls of the source. Rule for the calls: active = growth percent below 10; inactive = the rest.

Columns and labels:
Test in all cases: NCI-60 one-dose screen, 48 h (100 = growth as untreated, 0 = no growth, -100 = all killed)
Conditions in all cases: 10 µM unless noted
[1] = test system: MOLT-4 leukemia
[2] = test system: SR leukemia
[3] = test system: RPMI-8226 leukemia
[4] = test system: OVCAR-8 ovarian
[5] = test system: OVCAR-5 ovarian
[6] = test system: SK-OV-3 ovarian
[7] = test system: IGROV1 ovarian
[8] = test system: OVCAR-3 ovarian
[9] = test system: HS 578T breast
[10] = test system: NCI/ADR-RES ovarian
[11] = test system: T-47D breast
[12] = test system: BT-549 breast
[13] = test system: MDA-MB-435 melanoma
[14] = test system: SW-620 colon
[15] = test system: MCF7 breast
[16] = test system: HCT-116 colon
[17] = test system: HCC-2998 colon
[18] = test system: KM12 colon
[19] = test system: OVCAR-4 ovarian

Measured: growth

C[C@@H]1C/C=C\C(=O)O[C@H](/C=C/C#C/C=C/C(C)(C)[C@@H](O)c2cccc(O)c2Br)[C@@H](C)/C=C/[C@H](C)C[C@H](OC(N)=O)C1
inactive: [1] 19.7% | [3] 11.3% | [4] 20.3% | [5] 46.8% | [6] 55.9% | [7] 48.6% | [8] 41.5% | [9] 54.8% | [10] 33.5% | [11] 12.6% | [12] 43.8% | [13] 19.2% | [14] 30.4% | [15] 18.6% | [16] 14.2% | [17] 28.2% | [18] 40.3%
active: [2] 5.45%

CC[C@H](C)[C@H](NC(=O)[C@H]1CCCCN1C)C(=O)N(C)[C@H](C[C@@H](OC(C)=O)c1nc(C(=O)NC23C4C5C2C2C3C4C52C(=O)OC)cs1)C(C)C (some centres undefined)
active: [1] 8.38% | [2] 2.77% | [12] -36% | [13] -0.902% | [16] 7.22% | [17] 9.29% | [18] -3.83%
inactive: [3] 29.2% | [4] 16.5% | [5] 55.7% | [19] 50.3% | [6] 34.4% | [7] 21.9% | [9] 34.3% | [10] 10.9% | [11] 73.3% | [14] 41.9% | [15] 13.7%

CC[C@H](CC[C@@H](C)[C@H]1CC[C@H]2[C@@H]3CC[C@H]4C[C@]5(CC[C@]4(C)[C@H]3CC[C@]12C)OO[C@](C)(C(F)(F)F)O5)C(C)C
inactive: [1] 95% | [2] 93.9% | [3] 98.3% | [4] 97% | [5] 74.3% | [6] 89.9% | [7] 79.3% | [8] 93.2% | [9] 99.8% | [10] 98% | [11] 87.9% | [12] 82.2% | [13] 96.9% | [14] 92.4% | [15] 93.2% | [16] 98.3% | [17] 104% | [18] 91.4%

COc1cc2c(cc1OC)[C@@H]1C(=O)c3ccc4c(c3O[C@@H]1CO2)C[C@H](C(C)C)O4
inactive: [1] 37% | [4] 54.7% | [5] 93.7% | [6] 75.9% | [7] 81.6% | [8] 83.1% | [9] 115% | [10] 34.9% | [11] 33.2% | [12] 44.8% | [13] 51.4% | [14] 84.7% | [15] 46.3% | [16] 39.4% | [17] 76.1% | [18] 65.6%
active: [2] 9.36% | [3] -9.79%

C[N+]12CCC34C5=CC(=O)C(=O)C=C5[N+]5(C)C(=O)CC6OCC=C(C1)C(CC32)C6C45 (centres undefined)
inactive: [1] 102% | [2] 92% | [3] 102% | [4] 99.5% | [5] 106% | [19] 101% | [6] 99.9% | [7] 96.9% | [10] 114% | [11] 107% | [12] 127% | [13] 103% | [14] 111% | [15] 95.7% | [16] 114% | [17] 106% | [18] 104%

O=[N+]([O-])c1cc(Cl)c(Cl)c([N+](=O)[O-])c1Cl
inactive: [1] 13.3% | [2] 11.2% | [3] 29.7% | [4] 38.9% | [5] 107% | [6] 105% | [7] 28.9% | [8] 10% | [9] 106% | [10] 80% | [12] 96.8% | [13] 89.3% | [15] 20.1% | [17] 109% | [18] 26%
active: [11] 0.463% | [14] -61.9% | [16] -77.1%

N#CC(N)c1ccccc1 (centres undefined)
inactive: [1] 108% | [2] 101% | [3] 99% | [4] 106% | [5] 101% | [6] 115% | [7] 115% | [8] 106% | [9] 98.5% | [10] 108% | [11] 114% | [12] 96.3% | [13] 98.3% | [14] 103% | [15] 111% | [17] 113% | [18] 103%

CC/C(=C(\c1ccc(OCCN2CCOCC2)cc1)c1ccc(OC(=O)Cc2ccccc2)cc1)c1ccc(Cl)cc1
inactive: [1] 96.7% | [2] 95.6% | [3] 98.8% | [4] 107% | [5] 104% | [6] 111% | [7] 106% | [8] 102% | [9] 96.6% | [10] 105% | [11] 63.5% | [12] 104% | [13] 107% | [14] 99.9% | [15] 75.8% | [17] 106% | [18] 101%

NC(=O)Oc1cc(OC(N)=O)cc(N(CCCl)CCCl)c1
active: [2] -17.1%
inactive: [1] 13.1% | [3] 59.7% | [4] 28.5% | [5] 91.3% | [19] 74.7% | [6] 76% | [7] 91.2% | [9] 107% | [10] 54.9% | [11] 53.6% | [12] 68.2% | [13] 65.2% | [14] 60.8% | [15] 31.8% | [17] 103% | [18] 82.3%

CC[C@H](C)[C@H](NC(=O)[C@H]1CCCCN1C)C(=O)N(C)[C@H](CCc1nc(C(=O)N[C@@H](Cc2ccccc2)C[C@H](C)C(=O)O)cs1)C(C)C
inactive: [1] 20.4% | [2] 18.6% | [3] 25.2% | [4] 15.8% | [5] 46.8% | [6] 12.3% | [7] 41.5% | [9] 27.7% | [10] 73.3% | [11] 52.6% | [14] 27.6% | [15] 14.2% | [17] 21.5%
active: [8] -4.67% | [12] -3.33% | [13] -38.1% | [16] 2.59% | [18] 9.24%

N#CCCc1ccccc1
inactive: [1] 94.5% | [2] 91.8% | [3] 111% | [4] 107% | [5] 98% | [19] 110% | [6] 111% | [7] 103% | [9] 118% | [10] 104% | [11] 112% | [12] 106% | [13] 104% | [14] 102% | [15] 92% | [16] 104% | [18] 109%

C[C@]12C[C@H](c3ccoc3)OC(=O)[C@H]1CC[C@@]1(C)[C@@H]2[C@H]2C=C[C@]1(O)C(=O)O2
inactive: [1] 96% | [2] 100% | [3] 95.4% | [4] 95.3% | [5] 104% | [6] 95.7% | [7] 96% | [8] 102% | [9] 107% | [10] 106% | [11] 103% | [12] 86.5% | [13] 98.1% | [15] 92.7% | [16] 76.6% | [17] 103% | [18] 104%

CC[C@H](C)[C@H](NC(=O)C12CC(NC)(C1)C2)C(=O)N(C)[C@H](C[C@@H](OC(C)=O)c1nc(C(=O)N[C@@H](Cc2ccccc2)C[C@H](C)C(=O)OC)cs1)C(C)C
active: [1] 8.66% | [2] -2.59% | [12] -22.4% | [13] -17.5% | [16] 1.15% | [17] 8.1% | [18] 6.78%
inactive: [3] 26.3% | [4] 17.5% | [5] 52.7% | [19] 50.3% | [6] 39.6% | [7] 29.7% | [9] 39.2% | [10] 68.9% | [11] 51.9% | [15] 15%

CC1=CC(=Nc2ccc(N(CCCl)CCCl)cc2)C=C(C)C1=O
active: [1] -21.2% | [2] -2.28% | [3] 9.64% | [19] -35.7% | [8] -62.5% | [11] -17.7% | [14] 3.05% | [16] 7.59%
inactive: [4] 18.7% | [6] 49.9% | [7] 21% | [9] 26.7% | [10] 19.8% | [12] 52.5% | [13] 35.4% | [17] 55.6% | [18] 59.8%
